Values without a mark were called inactive. Records with an inconclusive call do not appear. A call without a number means that no potency is given here. Calls of active or inactive are those of the source. Unless noted, calls come from the whole dose curve; as a rule, active = well fitted curve in the direction sought with a large enough effect; inconclusive = small, poorly fitted or top-dose-only effect, or another doubt; inactive = no such curve, though single readings can be large; an effect the other way counts as inactive or inconclusive.
How the values were obtained:
[1] = target: Mitogen-activated protein kinase 10 (Mus musculus) (UniProt Q61831); test: JNK3 AlphaScreen Assay (AID 530; active = well fitted curve in either direction with a large enough effect, not every such curve was filed as active;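 note: kinase came from lysate of stimulated human HepG2 cells; signal reports phosphorylation of biotinylated GST-cJun 1-79 at Ser73 with 10 µM ATP; series mostly up to about 57 µM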)
How it was run: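 qHTS titrations with 15 min compound pre-incubation before adding ATP (10 uM final). Read-out: AlphaScreen of Ser73-phosphorylated biotin-GST-cJun using HepG2 lysate JNK3 activated by IL-1β and TNFα.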

[2] = test system: Zika virus NS2B-NS3 protease; test: Primary screen GU AMC qHTS for Zika virus inhibitors (AID 1347154); note: nearly all actives have a fitted effect of over 70% in size
How it was run: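 Fluorogenic AMC-substrate cleavage by noncovalent NS2B-NS3 protease complex (25 nM, pH 8.0 Tris buffer with Tween 20) followed for 15 minutes at room temperature (~20% conversion). Percent inhibition from ex340/em450 signal change, fitted by 4-parameter Hill equation.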

[3] = target: Rap guanine nucleotide exchange factor 4 (Homo sapiens) (UniProt Q8WZA2); test: Confirmatory qHTS for antagonist of cAMP-regulated guanine nucleotide exchange factor 4 (EPAC2) (AID 1645885); note: potency is the fitted concentration of half-maximal effect; nearly all actives have a fitted effect of over 25% in size
[4] = Confirmation and Secondary Assay for Modulators of Hemoglobin Beta Chain Splicing at IVS2 654 locus (AID 910);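 note: HeLa cells stably carrying EGFP split by mutant beta-globin IVS2-654 intron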
How it was run: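 Readout: per-well total peak green fluorescence (488 nm ex, 500–520 nm em) from objects 5–250 µm, reflecting correct splicing of an EGFP-654 reporter. Compounds were applied for 2 days at 37 °C to overnight-plated HeLa EGFP-654 cells; controls were DMSO and 500 nM IVS2-654 PNA.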

[5] = Confirmation and Secondary Assay for Modulators of Hemoglobin Beta Chain Splicing at IVS2 705 locus (AID 930);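 note: HeLa cells stably expressing the EGFP-705 splicing reporter; GFP fluorescence per well restored by corrected splicing of the IVS2-705 intron in EGFP; series mostly up to about 46 µM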
How it was run: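 Read-out: total peak GFP fluorescence per well (488 nm excitation, 500-520 nm emission) by laser-scanning cytometry. Cells: HeLa EGFP-705 splicing reporter, 2 days compound exposure in Optimem/2% FCS.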

[6] = target: Ubiquitin carboxyl-terminal hydrolase 1 (Homo sapiens) (UniProt O94782); test: Inhibitors of USP1/UAF1: Pilot qHTS (AID 504865);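 note: rhodamine fluorescence freed from ubiquitin-rhodamine substrate followed over time; top concentration of the series differs between compounds; nearly all actives have a fitted effect of over 35% in size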
How it was run: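 In 50mM HEPES pH 7.8 containing 0.5mM EDTA, 1mM TCEP, 0.1 mg/ml BSA and 0.01% Tween-20, 1nM USP1/UAF1 is exposed to compound for 15 min, then Ub-Rho (150nM final) is added and fluorescence is read over time.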

[7] = target: Cytochrome P450 2D6 (Homo sapiens) (UniProt P10635); test: Cytochrome P450 family 2 subfamily D member 6 (CYP2D6) small molecule antagonists: luciferase biochemical (cell-free) qHTS assay (AID 1645840; active = well fitted curve in the direction sought with a large enough effect in the repeat runs; an effect the other way counts as inactive or inconclusive; note: series mostly up to about 57 µM; nearly all actives have a fitted effect of over 55% in size)
How it was run: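 P450-Glo CYP2D6 system: proluciferin substrate converted by enzyme to luciferin, read by luminescence proportional to activity. Enzyme-substrate mix with compound 10 min at room temperature, then NADPH regeneration 1 h before detection reagent.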

[8] = target: Cytochrome P450 3A4 (Homo sapiens) (UniProt P08684); test: Cytochrome P450 family 3 subfamily A member 4 (CYP3A4) small molecule antagonists: luciferase qHTS assay (AID 1645841; active = well fitted curve in the direction sought with a large enough effect in the repeat runs; an effect the other way counts as inactive or inconclusive; note: nearly all actives have a fitted effect of over 45% in size)
How it was run: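 Luminescent CYP3A4 activity readout: compounds plus enzyme-substrate mix 10 min at room temperature, reaction started with NADPH regenerating system for 1 h, stopped with detection reagent, read after 20 min. Ketoconazole served as control.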

[9] = NCATS anti-infectives library activity on HEK293 viability as a counter-qHTS vs the C. elegans viability qHTS (AID 1745854)
How it was run: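 Cytotoxicity counter-screen to a worm viability qHTS: CellTiter-Glo luminescence read 10 min after reagent addition. Compounds (final up to 41.7 uM, a 1:5 dilution series) incubated 24 hr at 37C with 1,500 HEK293 cells per well; digitonin control.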

Sequence of Rap guanine nucleotide exchange factor 4 (Homo sapiens) (Q8WZA2 whole entry, looked up): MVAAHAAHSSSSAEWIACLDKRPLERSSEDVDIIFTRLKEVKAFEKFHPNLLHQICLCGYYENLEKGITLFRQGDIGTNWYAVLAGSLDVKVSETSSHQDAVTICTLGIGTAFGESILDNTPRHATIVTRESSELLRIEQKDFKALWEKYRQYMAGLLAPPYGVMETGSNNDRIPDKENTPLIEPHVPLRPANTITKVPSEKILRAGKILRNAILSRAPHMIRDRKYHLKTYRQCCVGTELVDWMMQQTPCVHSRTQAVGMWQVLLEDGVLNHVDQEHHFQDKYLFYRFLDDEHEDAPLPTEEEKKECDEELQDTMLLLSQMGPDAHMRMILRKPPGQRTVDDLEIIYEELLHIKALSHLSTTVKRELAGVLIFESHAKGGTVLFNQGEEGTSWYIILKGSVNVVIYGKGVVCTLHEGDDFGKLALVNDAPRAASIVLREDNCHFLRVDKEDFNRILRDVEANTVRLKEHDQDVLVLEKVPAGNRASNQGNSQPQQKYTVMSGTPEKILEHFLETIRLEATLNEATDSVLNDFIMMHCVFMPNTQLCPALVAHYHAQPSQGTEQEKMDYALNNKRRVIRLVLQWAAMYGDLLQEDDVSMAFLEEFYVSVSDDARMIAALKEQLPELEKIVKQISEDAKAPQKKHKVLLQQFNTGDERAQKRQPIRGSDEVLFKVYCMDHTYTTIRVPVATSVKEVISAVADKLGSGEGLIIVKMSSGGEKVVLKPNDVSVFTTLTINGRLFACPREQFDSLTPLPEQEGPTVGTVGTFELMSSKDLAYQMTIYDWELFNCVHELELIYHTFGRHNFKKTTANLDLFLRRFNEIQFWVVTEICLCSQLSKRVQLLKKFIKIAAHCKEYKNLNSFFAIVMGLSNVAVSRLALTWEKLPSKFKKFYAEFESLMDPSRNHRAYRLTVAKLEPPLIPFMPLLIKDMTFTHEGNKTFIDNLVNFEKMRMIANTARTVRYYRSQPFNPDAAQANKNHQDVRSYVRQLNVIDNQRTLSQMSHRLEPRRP
Sequence of Cytochrome P450 3A4 (Homo sapiens) (P08684 whole entry, looked up): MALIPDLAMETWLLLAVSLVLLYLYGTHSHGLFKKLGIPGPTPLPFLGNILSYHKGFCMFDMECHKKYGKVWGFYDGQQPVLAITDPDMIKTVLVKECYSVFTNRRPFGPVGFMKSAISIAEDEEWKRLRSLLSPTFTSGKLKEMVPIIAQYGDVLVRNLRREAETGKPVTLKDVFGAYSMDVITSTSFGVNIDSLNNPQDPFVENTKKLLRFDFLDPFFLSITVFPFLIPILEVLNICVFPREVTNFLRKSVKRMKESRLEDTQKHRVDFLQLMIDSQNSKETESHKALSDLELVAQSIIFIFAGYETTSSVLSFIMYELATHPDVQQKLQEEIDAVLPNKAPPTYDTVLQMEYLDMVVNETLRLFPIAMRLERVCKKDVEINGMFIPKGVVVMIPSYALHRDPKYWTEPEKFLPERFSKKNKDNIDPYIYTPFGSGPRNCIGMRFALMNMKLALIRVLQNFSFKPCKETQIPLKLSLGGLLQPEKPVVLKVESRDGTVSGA
Sequence of Ubiquitin carboxyl-terminal hydrolase 1 (Homo sapiens) (O94782 whole entry, looked up): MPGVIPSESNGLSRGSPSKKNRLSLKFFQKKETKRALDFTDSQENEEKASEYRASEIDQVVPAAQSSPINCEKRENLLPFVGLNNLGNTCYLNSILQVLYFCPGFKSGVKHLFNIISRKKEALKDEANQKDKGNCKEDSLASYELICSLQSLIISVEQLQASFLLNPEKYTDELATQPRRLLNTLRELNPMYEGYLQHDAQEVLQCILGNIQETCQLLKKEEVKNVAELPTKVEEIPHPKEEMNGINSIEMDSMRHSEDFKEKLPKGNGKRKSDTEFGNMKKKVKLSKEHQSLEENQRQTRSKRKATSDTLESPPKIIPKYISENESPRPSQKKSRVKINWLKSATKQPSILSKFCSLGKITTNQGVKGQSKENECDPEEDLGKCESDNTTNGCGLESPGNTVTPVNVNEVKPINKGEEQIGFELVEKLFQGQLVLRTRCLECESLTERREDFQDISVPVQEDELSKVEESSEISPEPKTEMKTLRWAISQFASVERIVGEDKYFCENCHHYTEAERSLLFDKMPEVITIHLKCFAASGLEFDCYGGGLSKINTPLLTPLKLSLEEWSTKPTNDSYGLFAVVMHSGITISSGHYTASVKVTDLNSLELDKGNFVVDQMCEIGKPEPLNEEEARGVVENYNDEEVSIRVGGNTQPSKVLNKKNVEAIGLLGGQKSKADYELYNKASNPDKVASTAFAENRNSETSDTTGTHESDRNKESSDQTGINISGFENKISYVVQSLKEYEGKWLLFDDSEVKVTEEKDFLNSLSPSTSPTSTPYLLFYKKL
Sequence of Cytochrome P450 2D6 (Homo sapiens) (P10635 whole entry, looked up): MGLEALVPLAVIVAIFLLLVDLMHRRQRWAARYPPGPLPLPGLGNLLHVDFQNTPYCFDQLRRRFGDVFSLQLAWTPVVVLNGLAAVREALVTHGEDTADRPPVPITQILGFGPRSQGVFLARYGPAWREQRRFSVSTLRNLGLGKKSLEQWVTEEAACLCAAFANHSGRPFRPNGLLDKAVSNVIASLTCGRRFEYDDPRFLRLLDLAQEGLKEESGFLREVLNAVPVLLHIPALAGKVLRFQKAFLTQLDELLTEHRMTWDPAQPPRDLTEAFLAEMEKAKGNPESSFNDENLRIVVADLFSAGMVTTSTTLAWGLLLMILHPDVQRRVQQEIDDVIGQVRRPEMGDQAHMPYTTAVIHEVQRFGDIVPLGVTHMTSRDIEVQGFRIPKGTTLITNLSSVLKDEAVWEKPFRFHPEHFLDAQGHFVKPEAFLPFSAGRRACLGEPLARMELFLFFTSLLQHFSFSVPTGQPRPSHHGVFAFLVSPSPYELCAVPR

Row | SMILES | Potency [1] | Potency [2] | Potency [3] | outcome [4] | outcome [5] | Potency [6] | Potency [7] | outcome [8] | outcome [9]
1 | C/C=C\C[C@@H](C)[C@@H](O)[C@H]1C(=O)N[C@@H](CC)C(=O)N(C)CC(=O)N(C)[C@@H](CC(C)C)C(=O)N[C@@H](C(C)C)C(=O)N(C)[C@@H](CC(C)C)C(=O)N[C@@H](C)C(=O)N[C@H](C)C(=O)N(C)[C@@H](CC(C)C)C(=O)N(C)[C@@H](CC(C)C)C(=O)N(C)[C@@H](C(C)C)C(=O)N1C | inactive | inactive | 24.8 µM (active) | – | – | – | – | – | –
2 | CC(C)c1cccc(O)c(=O)c1 | – | inactive | – | inactive | inactive | inactive | inactive | inactive | inactive

Reference: PubChem BioAssay (NCATS)
